Data as given in the supplement of paper PMC12808144.
Values without a mark were called inactive.

Tests used:
NHEM-hTERT = test: cell viability relative to DMSO control (fraction of DMSO control); higher = less cytotoxic, active = 0.5 or less; conditions: 1 µM; 120 h
Procedure, shortened: (§1)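 For 120 h, duplicate wells of 384-well plates held 1 µM of each of 315 approved anti-cancer drugs (TargetMol), spotted acoustically before cells were added in 40 µl per well. Immortalized NHEM-hTERT melanocytes were seeded at 2500/well, and patient-derived Mel-DCC-11 plus its resistant subline Mel-DCC-11-R at 1500/well. The subline was run both without and with 8 µM of its selecting drug, and ATPlite 1step luminescence was read. Viability was normalised to vehicle-treated wells and averaged over the two replicates.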

Mel-DCC-11-R = test: cell viability relative to DMSO control (fraction of DMSO control); higher = less cytotoxic, active = 0.8 or less; conditions: 1 µM, 120 h
Procedure, shortened: as §1

Row | SMILES | cell viability (NHEM-hTERT) | cell viability (Mel-DCC-11-R; vemurafenib co-treatment 0 µM) | cell viability (Mel-DCC-11-R; vemurafenib co-treatment 8 µM)
1 | COC(=O)N[C@H](C(=O)N1CC2(CC2)C[C@H]1c1ncc(-c2ccc3c(c2)C(F)(F)c2cc(-c4ccc5nc([C@@H]6[C@H]7CC[C@H](C7)N6C(=O)[C@@H](NC(=O)OC)C(C)C)[nH]c5c4)ccc2-3)[nH]1)C(C)C [Ledipasvir] | 1.26 | 1.13 | 0.51 (active)
2 | CC1CCC(C(C)C)C(O)C1 (racemic) [DL-Menthol] | 0.973 | 1.07 | 1.08
3 | CCCCCCCCCCCC1=C(O)C(=O)C=C(O)C1=O [Embelin] | 1.01 | 1.07 | 1.15
4 | CC(=O)OCC(=O)[C@@]1(O)CC[C@H]2[C@@H]3CCC4=CC(=O)C=C[C@]4(C)[C@H]3[C@@H](O)C[C@@]21C [Prednisolone-21-acetate] | 0.931 | 1.14 | 1.04
5 | Nc1nc(Cl)nc2c1ncn2[C@@H]1O[C@H](CO)[C@@H](O)[C@@H]1F [Clofarabine] | 0.53 | 0.91 | 0.67 (active)
6 | CCN1CCN(Cc2ccc(Nc3ncc(F)c(-c4cc(F)c5nc(C)n(C(C)C)c5c4)n3)nc2)CC1.CS(=O)(=O)O [abemaciclib mesylate] | 0.896 | 1.8 | 0.723 (active)
7 | Cn1nnc(-c2ccc(-c3ccc(N4C[C@H](CO)OC4=O)cc3F)cn2)n1 [Torezolid] | 0.958 | 0.848 | 0.663 (active)
8 | CNC(=O)c1ccc(N2C(=S)N(c3cnc(C#N)c(C(F)(F)F)c3)C(=O)C23CCC3)cc1F [Apalutamide] | 1.01 | 0.958 | 1.1
9 | CC(C)C(=O)Nc1ccc([N+](=O)[O-])c(C(F)(F)F)c1 [Flutamide] | 1.25 | 1.1 | 1.21
10 | CO[C@H]1C(=O)[C@]2(C)[C@@H](OC)C[C@H]3OC[C@@]3(OC(C)=O)[C@H]2[C@H](OC(=O)c2ccccc2)[C@]2(O)C[C@H](OC(=O)[C@H](O)[C@@H](NC(=O)OC(C)(C)C)c3ccccc3)C(C)=C1C2(C)C [Cabazitaxel] | 0.692 | 1.04 | 0.565 (active)
11 | CCCCCCNC(=O)n1cc(F)c(=O)[nH]c1=O [Carmofur] | 1.17 | 1.12 | 1.06
12 | CC(=O)c1c(C)c2cnc(Nc3ccc(N4CCNCC4)cn3)nc2n(C2CCCC2)c1=O.O=S(=O)(O)CCO [Palbociclib Isethionate] | 1.03 | 1.6 | 1.19
13 | Clc1ccc(C(c2ccccc2Cl)C(Cl)Cl)cc1 (stereo not given) [Mitotan] | 0.958 | 1 | 0.82
14 | CCN(CC)CCNC(=O)c1c(C)[nH]c(/C=C2\C(=O)Nc3ccc(F)cc32)c1C.C[C@@H](CC(=O)O)C(=O)O [Sunitinib Malate] | 1.03 | 1.08 | 0.927
15 | CNCc1ccc(-c2[nH]c3cc(F)cc4c3c2CCNC4=O)cc1.O=P(O)(O)O [Rucaparib Phosphate] | 0.996 | 0.916 | 1.11
16 | CCC1=C[C@@H]2CN(C1)Cc1c([nH]c3ccccc13)[C@@](C(=O)OC)(c1cc3c(cc1OC)N(C)[C@H]1[C@@](O)(C(=O)OC)[C@H](OC(C)=O)[C@]4(CC)C=CCN5CC[C@]31[C@@H]54)C2.O=C(O)[C@H](O)[C@@H](O)C(=O)O.O=C(O)[C@H](O)[C@@H](O)C(=O)O [Vinorelbine Tartrate] | 0.644 | 1.04 | 0.703 (active)
17 | Nc1ccc(F)cc1NC(=O)c1ccc(CNC(=O)/C=C/c2cccnc2)cc1 [Chidamide] | 0.668 | 1.34 | 1.16
18 | CC(C)C[C@H](NC(=O)[C@H](Cc1ccccc1)NC(=O)c1cnccn1)B(O)O [Bortezomib] | 0.0282 (active) | 0.0464 (active) | 0.048 (active)
19 | O=[N+]([O-])c1cncn1CCN1CCOCC1 [Nimorazole] | 1.14 | 1.02 | 1.08
20 | O=c1cc(-c2ccc(O)cc2)oc2cc(O)cc(O)c12 [Apigenin] | 1.09 | 0.972 | 0.991
